IDE cell activ – boosts human insulin-degrading enzyme activity in HEK cells; P14735; actives 0.073% (n = 340,000); AID 493087; FAbeta-B cleavage, fluorescence polarization; 0% vehicle, 100% cell-free pure enzyme wells; activation, % at 5.96 µM;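 active = activation above the mean of all tested compounds plus 3 SD, set per screening campaign, cut at about 17% in these data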
IDE inh – cellular human IDE inhibition. P14735. HEK cells, FAbetaB cleavage, fluorescence polarization. inhibition, % at 5.59 µM. actives 0.41% (n = 320,000);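 active = percent inhibition above the average of all tested compounds plus 3 SD, set per screening campaign, cut at about 16% in these data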;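 also: IDE supplied by intact live HEK cells; FP after avidin binding of uncleaved biotin substrate so inhibition keeps polarization high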
Rin1 Abl inh – inhibitors of human Rin1-Abl protein interaction. P00519+Q13671. TR-FRET Rin1/Abl binding, biochemical. inhibition, % at 7.35 µM. actives 0.4% (n = 360,000). AID 588664; in the data active = inhibition above about 5%, passing the limit was not always enough
Rpn11 inh – inhibitors of human proteasome Rpn11; O00487; human 26S proteasome, Ub4-pepOG fluorescence polarization; 20S core pre-blocked with epoxomicin; inhibition, % at 20 µM; actives 0.59% (n = 360,000); AID 588493;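 active = inhibition at 20 µM, scaled to each plate's controls, above about 33%, limit read from the data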
TPT1 inh – inhibitors of Candida albicans tRNA 2'-phosphotransferase TPT1. recombinant caTPT1, FP RNA substrate dephosphorylation. inhibition, % at 5 µM. actives 0.81% (n = 300,000);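 active = inhibition above the mean of all tested compounds plus 3 SD, set per screening campaign, cut at about 24% in these data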
Calb FLC – C. albicans growth modulation with fluconazole | C. albicans CaCi-2 (fluconazole-resistant clinical isolate) + fluconazole, Alamar Blue growth, 48 h | growth inhibition, % (no concentration beside the values) | actives 0.57% (n = 300,000);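 active = growth inhibition above about 58% in most replicates, limit read from the data, passing the limit was not always enough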;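 also: all wells also contain fluconazole at 8 µg/ml as a sub-toxic cotreatment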
Rpn11 inh conf – Rpn11 inhibition confirmation, single concentration; shares compounds with Rpn11 inh; purified human 26S proteasome, Ub4-pepOG fluorescence polarization; proteasome pretreated with epoxomicin; inhibition, % at 20 µM; actives 29% (n = 1,900)
MMP-2 inh – blocks human MMP-2, flagging nonselective RPN11 hits | inhibition, % at 20 µM | recombinant MMP-2, FRET peptide cleavage fluorescence | actives 4% (n = 1,900) | shares compounds with Rpn11 inh | AID 602330;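 also: human MMP-2 activated beforehand with APMA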
Target sequence (P08253 whole entry, looked up): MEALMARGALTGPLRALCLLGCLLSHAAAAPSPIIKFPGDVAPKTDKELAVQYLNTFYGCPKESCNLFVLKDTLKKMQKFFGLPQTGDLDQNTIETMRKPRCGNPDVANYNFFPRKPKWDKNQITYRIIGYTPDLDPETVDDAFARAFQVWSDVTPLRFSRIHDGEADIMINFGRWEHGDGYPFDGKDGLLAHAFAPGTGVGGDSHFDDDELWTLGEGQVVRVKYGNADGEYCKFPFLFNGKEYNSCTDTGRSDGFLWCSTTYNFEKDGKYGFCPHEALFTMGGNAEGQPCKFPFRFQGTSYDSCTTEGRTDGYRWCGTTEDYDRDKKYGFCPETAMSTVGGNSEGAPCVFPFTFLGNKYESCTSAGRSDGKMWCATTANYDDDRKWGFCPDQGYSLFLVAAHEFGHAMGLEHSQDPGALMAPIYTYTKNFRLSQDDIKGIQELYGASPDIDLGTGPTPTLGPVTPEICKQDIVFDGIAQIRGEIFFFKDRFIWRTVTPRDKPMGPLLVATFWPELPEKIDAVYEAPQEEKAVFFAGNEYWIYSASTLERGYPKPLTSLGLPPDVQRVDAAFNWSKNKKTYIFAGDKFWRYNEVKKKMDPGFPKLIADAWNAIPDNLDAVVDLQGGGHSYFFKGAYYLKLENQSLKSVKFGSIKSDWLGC
Thrombin FP – blocks bovine thrombin, flagging nonselective RPN11 hits; shares compounds with Rpn11 inh; bovine thrombin cleavage of Ub4-pepOG, fluorescence polarization; inhibition, % at 20 µM; actives 13% (n = 1,900); AID 602333;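 active = mean inhibition at least 40% at 20 µM, or signal 3 deviations below plate average, so some actives read negative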
A number is an active result; 0 = inactive; - = no result shown; + = active, no number. This is a sample that favours compounds with a hit; in the whole collection about 2.3% have one here. Rule as the data show it, unless noted: active = inhibition above about 40%; inactive = the rest.

SMILES	IDE cell activ	IDE inh	Rin1 Abl inh	Rpn11 inh	TPT1 inh	Calb FLC	Rpn11 inh conf	MMP-2 inh	Thrombin FP
CC(=O)c1sc2nc(CSc3nncn3C)[nH]c(=O)c2c1C	0	0	0	44	0	0	0	0	0
CN(C)N=C1c2cc(S(=O)(=O)N(C)C)ccc2-c2ccc(S(=O)(=O)N(C)C)cc21	0	0	0	0	0	0	-	-	-
COc1ccccc1NC(=O)c1cnc(SC)nc1	0	0	0	0	0	0	-	-	-
Cc1ccc(Cn2c(/C=C/c3ccco3)nc3ccccc32)cc1	0	0	0	59	0	0	0	0	0
CN(CC(=O)Nc1cccc(F)c1)C(=O)c1ccccc1-n1cnnn1	0	-	0	0	-	-	-	-	-
O=C(NC1CCCC1)C(c1ccccn1)N(Cc1ccccc1F)C(=O)c1csnn1 (stereo not drawn)	0	0	0	56.5	0	0	0	0	0
CSc1ccc(/C=C2\C(=N)N3N=C(CC(=O)N4CCCCC4)SC3=NC2=O)cc1	0	0	0	52	0	0	0	0	0
Cc1ccccc1C(=O)N1CCC(C(N)=O)CC1	0	0	0	35	0	0	0	0	0
O=C1N/C(=C/c2cccn2-c2ccccc2)C(=O)N1Cc1ccc(F)cc1	0	0	0	42	0	0	0	0	0
COc1ccc(OCC(=O)NNC(=O)c2cccs2)cc1	0	0	0	125	0	0	0	0	0
CC1(C)Cc2c(sc(NC(=O)COc3cccc4ccccc34)c2C#N)C(C)(C)N1	0	0	0	54	0	0	0	0	0
COc1nc(-c2ccccc2)ccc1-c1noc(-c2cccs2)n1	0	0	0	46	0	0	0	0	0
C=CCn1c(O)c(C=Nc2ccc(Cc3ccncc3)cc2)c(=O)[nH]c1=S	0	0	0	48	0	0	0	0	0
CSc1ncc(CN2CCC(C(=O)Nc3cccc(-c4cscn4)c3)CC2)cn1	0	0	0	0	0	0	-	-	-
CCOc1ccc(C(=O)Nc2nncs2)cc1OCC	0	0	0	0	0	0	-	-	-
O=C(NCCCO)/C(=C/c1ccc(-c2cccc([N+](=O)[O-])c2)o1)NC(=O)c1ccccc1	0	0	0	0	0	0	-	-	-
Cc1cc(C(=O)NC(C)Cc2ccccc2)cc(C)c1[N+](=O)[O-] (stereo not drawn)	-	0	0	0	0	0	-	-	-
COc1ccccc1-n1cnc2c(c1=O)c1nc3ccccc3nc1n2-c1ccc(C)cc1	0	0	0	89.7	0	0	0	0	0
COc1ccccc1C(=O)N=Nc1c(O)[nH]c2ccc([N+](=O)[O-])cc12	0	-	0	0	-	-	-	-	-
O=C1NC(=S)NC1=Cc1ccc2c(c1)CCC2	0	-	0	46	-	-	0	0	0
CCCCNC(=O)C(CC)(ONc1ccccc1C(F)(F)F)c1ccccc1OC (stereo not drawn)	0	0	0	0	-	-	-	-	-
Cc1cc(NC(=O)c2sc3ccccc3c2O)no1	0	-	0	0	-	0	-	-	-
O=C(N/N=C/c1cc([N+](=O)[O-])ccc1Cl)c1ccc2nc[nH]c2c1	0	0	0	69	0	0	0	0	0
CCCc1noc(-c2ccc(-c3ccccc3)cc2)n1	0	0	0	196	0	0	0	0	0
COc1ccc(/C=N\NC(=O)COc2ccccc2)c(C(=O)O)c1OC	0	0	0	0	0	0	-	-	-
SMILES	IDE cell activ	IDE inh	Rin1 Abl inh	Rpn11 inh	TPT1 inh	Calb FLC	Rpn11 inh conf	MMP-2 inh	Thrombin FP
CC(=O)c1cc2c(cc1NS(=O)(=O)c1ccc(F)cc1)OCO2	0	0	0	0	0	0	-	-	-
COc1cc(C2SCC(=O)N2c2c(C)n(C)n(-c3ccccc3)c2=O)ccc1O (stereo not drawn)	0	0	0	0	0	0	-	-	-
CCC1CCCCN1CCCNS(=O)(=O)c1ccc2c(c1)oc(=O)n2C (stereo not drawn)	0	0	0	67.5	0	0	0	0	0
Cc1nc(C)c(C(=O)N/N=C/c2cc(Br)ccc2O)s1	0	0	0	47	0	89	0	0	0
CCOc1cc(/C=C2\NC(=S)N(c3c(C)n(C)n(-c4ccccc4)c3=O)C2=O)ccc1O	0	0	0	114	0	0	67	0	45
CCOc1cc(/C=C2/C(=N)N3C(=NC2=O)SN=C3S(=O)(=O)CC)ccc1OC(=O)c1ccco1	0	0	0	56	0	0	0	0	0
COc1ccc(C2C(C#N)=C(N)Oc3cc(O)ccc32)cc1Cl (stereo not drawn)	0	0	0	59	0	0	0	0	0
CCCCNc1c(-c2ccc(SC(C)CC)c(OC)c2)nc2ccc(Cl)cn12 (stereo not drawn)	0	0	0	0	-	-	-	-	-
Cn1cc([C@@H]2C[C@H]3CN(Cc4cccc(Cl)c4)C(=O)[C@]34CCCN24)c2ccccc21	0	0	0	55.2	0	0	53.1	0	65.3
CCOC1=C2CN(S(=O)(=O)c3ccc(C)cc3)[C@@H](c3ccccc3)C[C@H]2[C@H]2C(=O)N(c3ccccc3)C(=O)[C@H]2C1	-	-	0	0	-	-	-	-	-
O=C(Nc1ccc2oc(-c3ccc(Cl)c(Cl)c3)nc2c1)c1ncn[nH]1	0	0	0	49	0	0	0	0	0
CCOC(=O)C1=C(N)n2c(s/c(=C\c3cccnc3)c2=O)=C(C(=O)OC)C1c1cccnc1 (stereo not drawn)	0	0	0	35	0	0	0	0	0
O=C(CCCN1C(=O)/C(=C/c2cccs2)SC1=S)NNC(=O)c1ccncc1	0	0	0	47	0	0	0	0	0
CCS(=O)(=O)C1=NSC2=NC(=O)/C(=C\c3ccc(OC(=O)c4ccco4)c(OC)c3)C(=N)N21	0	0	0	118	0	0	0	0	0
COC(=O)c1sc(NC(=O)/C=C/c2ccccc2Cl)nc1C	0	0	0	55	0	0	0	0	0
NCCCC[C@H]1CN=C(N)N1CC1CCCCC1	0	0	0	34	0	0	0	0	47
Brc1ccc(-c2nnc3ccc(N4CCN(c5ccccc5)CC4)nn23)cc1	0	0	0	62	0	0	0	0	0
CCOC(=O)c1cc2occc2n1Cc1c(F)cccc1Cl	0	0	0	42	0	0	0	0	0
O=C1NN(c2ccc(Cl)cc2)C(=O)/C1=C\c1ccc(-c2cccc(C(=O)O)c2)o1	0	-	0	104	-	-	142	0	0
COc1cc(NC(=O)CCn2c(=S)[nH]c3ccccc3c2=O)cc(OC)c1OC	-	-	0	64	-	-	103	0	0
O=C(CCCN1C(=O)/C(=C\c2cccs2)SC1=S)NNC(=O)c1cccnc1	0	0	0	166	0	0	0	0	0

Screening data: PubChem, several laboratories
